# High-throughput results deposited in PubChem by National Center for Advancing Translational Sciences (NCATS).
# Many of the other results were omitted from the sample, so hits are more common in it than they were.
# ERK EGF block: EGF-driven ERK pathway inhibition | Potency, µM (series often up to 11.5 µM), for inactives: at the top dose activity change, negative = inhibition, hits mostly inhibitors | HEK293-V1b, EGF-stimulated phospho-ERK AlphaScreen | 130,000 compounds, 0.41% hits; active = well fitted inhibition curve with a large enough effect;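 note: plate controls were stimulated vehicle wells for no effect and unstimulated vehicle basal for full effect; nearly all actives have a fitted effect of over 55% in size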
#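 Phospho-ERK1/2 measured by AlphaScreen (SureFire) after 5 min 25 nM EGF stimulation of V1b-expressing HEK293 cells preincubated 30 min at 37C with titrated compounds; data scaled to DMSO and EGF controls, Hill-fitted AC50.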
# Active calls of the source: *; [ ] = remark or other dose. Potency is the fitted concentration of half-maximal effect.
SMILES,ERK EGF block
COc1ccc2[nH]cc(CCNc3nc(-c4ccoc4)nc4ccccc34)c2c1,35%
Cc1ccc2cc(CCNC(=O)c3cc4ccccc4o3)c(=O)[nH]c2c1C,32µM*
Cc1[nH]c(N=Nc2ccccc2)nc1N=Nc1ccccc1,22µM*
O=C(NNc1nc2cc3c(cc2s1)OCO3)c1cccc(F)c1,18µM*
CN1/C(=C/C(=O)C2CC2)C(C)(C)c2ccccc21,11%
CN(C)S(=O)(=O)c1cccc(-c2csc(N/N=C/c3ccco3)n2)c1,22µM*
COc1ccccc1NS(=O)(=O)c1ccc(N/N=C/c2c(C)nn(-c3ccccc3)c2N2CCCC2)c([N+](=O)[O-])c1,13µM*
COC(=O)[C@@]1(Cc2ccc(OC)cc2)[C@@H]2[C@@H](CC(=O)[C@H]2CC(=O)C(=O)N(C)C)CN1C(=O)c1ccccc1,-2%
CCc1ccc(-n2cccc2/C=C2/C(=N)N3C(=NC2=O)SN=C3S(C)(=O)=O)cc1,6%
CC(C)c1c(O)ccc2c1CCC1[C@@](C)(CO)CCC[C@@]21C (stereo partly drawn),12%
CC(=O)CC(C)(C)S(=O)(=O)c1ccc(Oc2ccc(S(=O)(=O)C(C)(C)CC(C)=O)cc2)cc1,-9%
CC1=Nc2cccc([N+](=O)[O-])c2NC(=O)C1,4%
O=C(c1cccnc1)N1CCN(c2ccccc2Cl)CC1,1%[57.5 µM]
CC(C)(C)NC(=O)[C@@H]1C[C@H]2CCCC[C@@H]2CN1C[C@H](O)[C@H](Cc1ccccc1)NC(=O)[C@@H](CC(N)=O)NC(=O)c1ccc2ccccc2n1,-10%[25.7 µM]
O=C1CCCC(=O)N1c1ccc(N2CCN(c3ccc([N+](=O)[O-])cc3)CC2)c([N+](=O)[O-])c1,6%
CSC(SC)=C(C#N)C(=O)c1ccccc1,25µM*
COc1ccc(-n2c(=O)c(-c3ccc(F)cc3)nc3cnc(OC)nc32)cc1,0%
Cc1cc(CNC(=O)[C@H](C)[C@H]2C[C@]2(C)[C@H](NC(=O)OCc2ccccc2)c2ccccc2)nn1C,2%
Cc1nc2cnc(Nc3ccccc3)nc2n(C)c1=O,-3%
COC(=O)[C@@]1(Cc2ccc(OC)cc2)[C@H]2c3cc(C(=O)N4CCCC4)n(Cc4nc5ccccc5[nH]4)c3C[C@H]2CN1C(=O)c1ccccc1,10%
Cc1ccc(-c2csc(N/N=C/c3ccco3)n2)c(C)c1,6%
Cc1ccccc1CN1CCN(S(=O)(=O)c2cccs2)CC1,1%
COc1ccc(/C=C(\C#N)c2cc(OC)c(OC)cc2[N+](=O)[O-])cc1,-4%[57.5 µM]
CC(C)(C)c1ccc(C(=O)NC(=S)Nc2nc3c(s2)CCCC3)cc1,8%
Nc1ccc(SC(F)(F)F)cc1,19%
SMILES,ERK EGF block
Cc1ccc(NC(=O)c2c(C(=O)Nc3ccccc3)sc3nc(C)cc(=O)n23)cc1,-1%
Cc1cccc(C)c1NC(=S)N(CCCN1CCN(C)CC1)Cc1cccs1,-8%
Cc1noc(C)c1C(=O)N1CCC2(CC1)CN(c1ccccc1)C2,8%
O=C(Nc1ccc(OC(F)(F)F)cc1)c1ccc(S(=O)(=O)N2CCOCC2)o1,0%[57.5 µM]
O=C(NCc1ccc(Cl)cc1)c1ccc(CSc2nc3ccncc3[nH]2)cc1,19%[57.5 µM]
COc1ccc(-n2c(C)cc(/C=C3/SC(=S)N(C)C3=O)c2C)cc1,-6%
CS(=O)(=O)N1CCC[C@@]2(CCN(c3ccccn3)C2)C1,17%
COc1ccc(-c2nc(-c3ccccc3)c(NC(C)(C)C)o2)cc1,-14%
Cc1nn(-c2ccc(F)cc2)c(Cl)c1/C=C1\C(=O)Nc2ccccc21,28µM*
Cc1nc2c(sc3nc(N4CCOCC4)c4c(c32)CC(C)(C)OC4)c(-c2ccc(Cl)cc2)c1C(=O)O,25%[57.5 µM]
Cc1ccccc1OCC(O)Cn1c(=N)n(Cc2ccccc2)c2ccccc21 (stereo not drawn),32µM*
O=c1c(CCc2ccccc2)nc2cnc(Nc3ccccc3)nc2n1Cc1cccs1,-2%
CCC(=O)NCCc1cc2ccc(C)c(C)c2[nH]c1=O,3%
O=C(OC(c1ccccc1)c1nccc2ccccc12)c1cc([N+](=O)[O-])cc([N+](=O)[O-])c1 (stereo not drawn),16µM*
O=C(Nc1ccc(CN2CCOCC2)cc1)c1ccc(-c2ccc(Cl)cc2Cl)o1,25µM*
O=C(COc1ccccc1Cl)NC(=S)Nc1ccc(CN2CCOCC2)cc1,-12%
Cc1cccc(N=C2NC(=O)/C(=C/c3cccn3C)S2)c1,1%[57.5 µM]
N#CC(Cc1ccc(O)c(O)c1)C(=O)N1CCc2ccccc21 (stereo not drawn),-7%
COc1cccc2c1C(=O)c1c(O)c3c(c(O)c1C2=O)C[C@](O)(C(C)=O)C[C@H]3O[C@@H]1C[C@H](N)[C@H](O)[C@H](C)O1,-1%[25.7 µM]
Cc1nc(N/C(N)=N/S(=O)(=O)c2ccc([N+](=O)[O-])cc2)nc2ccccc12,0%
COc1ccc(N2CC(=O)N(c3ccccc3)C2=S)cc1,5%
Cn1c(N=Nc2ccc(N3CCOCC3)cc2)[n+](C)c2ccccc21,16µM*
CCOc1ccc(Nc2c3ccccc3nc3ccccc23)cc1,11%[57.5 µM]
O=C1C=C(O)c2c(O)cccc2C1=O,-8%[57.5 µM]
CC(C)(C)c1cc[n+](C2=C([O-])c3ccccc3C(=O)/C2=N\S(=O)(=O)c2cccs2)cc1,2%[57.5 µM]
SMILES,ERK EGF block
Cc1ccc(NC2=C/C(=N\S(=O)(=O)c3cccs3)c3ccccc3C2=O)c(C)c1,13µM*
Cc1nc(NCc2ccccc2)c2nc(-c3ccccc3)n(CCCN(C)C)c2n1,-5%
Cc1ccc(C(=O)N/N=C/c2ccc(-c3ccccc3[N+](=O)[O-])o2)cn1,2%
CCN1C(=O)/C(=C2/C=Cc3cc(C)ccc3N2CC)N(C)C1=S,14µM*
COc1ccc(/C=N/Nc2nc(-c3cccc(S(=O)(=O)N4CCCC4)c3)cs2)cc1OC,-3%
CCCN1C(=O)/C(=C/c2ccc(N3CCOCC3)cc2)NC1=S,-4%
O=C(c1cccc(F)c1)N1CCC2(CC1)CCN(c1ccncc1)CC2,4%
CN(C)/C=C/C(=O)c1ccc(Cl)c([N+](=O)[O-])c1,0%
COc1cccc(-c2nc(NCCc3c[nH]c4ccc(OC)cc34)c3ccccc3n2)c1,25µM*
CC(C)N1C(=O)S/C(=C/c2ccccc2OCc2ccc(C(=O)O)cc2)C1=O,-2%
O=C(/C=C/c1ccccc1)NC(=S)Nc1ccc(CN2CCOCC2)cc1,-3%
COc1ccc2c(c1O)C(=O)c1ccccc1C2=O,-8%[57.5 µM]
Cc1ccccc1Nc1oc(-c2ccccc2)nc1-c1ccccc1,1%
CCc1ccc(/C=C2\Oc3cc(OS(C)(=O)=O)ccc3C2=O)cc1,4%
COc1cc([C@@H]2c3cc4c(cc3C(OC3OC5COC(C)OC5C(O)C3O)C3COC(=O)[C@@H]32)OCO4)cc(OC)c1O (stereo partly drawn),1%
COc1ccc(C)cc1-n1c(=O)c2ccccc2c2ccccc2c1=O,1%
C/C(N)=C(/C#N)C(=O)CSc1ccccc1F,-7%
CN(C)S(=O)(=O)c1cccc(NC(=S)N/N=C/c2ccco2)c1,-6%[57.5 µM]
CC1=NN(c2ccccc2)C(=O)/C1=C\C=C1\N(C)c2ccccc2C1(C)C,16µM*
O=C(/C=C/c1ccc(Cl)cc1Cl)NC(=S)Nc1ccc(CN2CCOCC2)cc1,3%
COc1ccc(C2CC(c3ccc(Br)cc3)=NN2C(=O)CSC2=NCCS2)cc1 (stereo not drawn),-3%
O=C1NCCN1CCN1C(=O)c2ccccc2NC1c1ccccc1 (stereo not drawn),-1%[57.5 µM]
Cc1ccccc1C1CCCN(Cc2nc(CC3CC3)no2)C1 (stereo not drawn),-1%
CCCC/C=C/C(NC(=O)C(C)(C)C)c1ccccc1 (stereo not drawn),14%
